DAX1 inh-1 – inhibitors of DAX1 repression of SF-1 activated StAR promoter; 370,000 compounds, 1.1% hits; HEK293T StAR-luciferase reporter, SF-1/DAX-1 repression relief; inhibition, % at 6.8 µM; AID 652010;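 active = inhibition above the mean over all tested compounds plus 3 SD, cut at about 3.6% in these data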;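 also: 0% = DAX-1 cells with DMSO and 100% = cells lacking DAX-1 with DMSO; higher inhibition means more luminescence from relief of DAX-1 repression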
DAX1 inh-2 – inhibits human nuclear receptor DAX1; P51843; HEK293 Gal4-DAX1 luciferase reporter, luminescence; inhibition, % at 6.75 µM; AID 504766; 340,000 compounds, 0.99% hits;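 active = inhibition above the mean over all tested compounds plus 3 SD, cut at about 4.2% in these data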;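 also: 0% = DAX1-transfected cells with DMSO and 100% = empty-vector control cells with DMSO; inhibition shows as a rise in luminescence from relieved DAX1 repression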
Target sequence (P51843 207-470 limits assumed): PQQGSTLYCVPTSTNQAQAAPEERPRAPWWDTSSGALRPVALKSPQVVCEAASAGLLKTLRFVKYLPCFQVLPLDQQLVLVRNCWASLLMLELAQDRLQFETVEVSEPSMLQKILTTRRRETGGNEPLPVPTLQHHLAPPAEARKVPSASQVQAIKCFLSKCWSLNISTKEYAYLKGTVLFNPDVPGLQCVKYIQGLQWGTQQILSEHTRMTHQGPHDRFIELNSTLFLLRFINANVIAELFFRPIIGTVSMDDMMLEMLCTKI
ssDAF12 agonist – activators of S. stercoralis DAF-12 nuclear receptor | 370,000 compounds, 1% hits | HEK293 ssDAF-12/GRIP1 lit1-tk-luc reporter, luminescence; % of 3 µM dafachronic acid response | AID 652126 | activation, % at 6.8 µM;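 active = activation above the mean over all tested compounds plus 3 SD, cut at about 0.9% in these data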;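 also: 0% = DMSO-only wells and 100% = 3 µM delta7-dafachronic acid wells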
hgDAF12 agonist – activates the H. glycines DAF-12 receptor ligand-binding domain | AID 687014 | activation, % at 6.8 µM | HEK293 GAL4-hgDAF12 UAS-luciferase reporter, agonist luminescence; normalized to butyrate control | 370,000 compounds, 1.8% hits;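 active = activation above a cutoff set at the mean of all screened compounds plus 3 SD, cut at about 10% in these data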;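 also: 0% = DMSO wells and 100% = sodium butyrate wells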
hcDAF-12 act – activates DAF-12 receptor from parasite H. contortus | HEK293 hcDAF-12 lit1-tk-luc reporter, luminescence; 0% DMSO, 100% Δ7-dafachronic acid | activation, % at 6.8 µM | 370,000 compounds, 1.4% hits;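 active = activation above the mean of all tested compounds plus 3 SD, cut at about 5.5% in these data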;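 also: 100% = response to 3 µM Δ7-dafachronic acid high control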
LXRb hcDAF ctr – counter-screen for hcDAF-12 agonists: agonists of human LXR-beta; HEK293 Gal4-LXR tk-luc reporter, luminescence, 24 h; normalized: DMSO 0%, positive control 100%; shares compounds with hcDAF-12 act; activation, % at 6.8 µM; AID 743027; 3,400 tested, under 10 active;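 active = mean percent activation of the reporter above a cutoff set as the average over tested compounds plus their standard deviation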
hcDAF12 ag – confirmation of H. contortus DAF-12 agonists. 3,400 compounds, 61% hits. shares compounds with hcDAF-12 act. HEK293 hcDAF-12 lit1-tk-luc reporter, luminescence; % of Δ7-dafachronic acid response. activation, % at 6.8 µM;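 active = mean activation across triplicate tests above the threshold derived from the earlier primary screen, cut at about 5.5% in these data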;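 also: 0% = DMSO only wells and 100% = 3 µM Δ7-dafachronic acid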
The depositor's hits bear a star; x = no result shown. This is a sample that favours compounds with a hit; in the whole collection about 4.1% have one here.

SMILES	DAX1 inh-1	DAX1 inh-2	ssDAF12 agonist	hgDAF12 agonist	hcDAF-12 act	LXRb hcDAF ctr	hcDAF12 ag
CC(=O)c1c(C)nc(-c2ccc(Cl)cc2)nc1N=CN(C)C	3	4	1.0*	7	8.6*	1	8.6*
Cc1c(C(=O)NC2CCCCC2)oc2ccc(F)cc12	1	4	1	10*	18*	1	8.3*
CCCc1cc(-c2ccc3c(c2)COc2c4ccccc4nn2-3)on1	2	4	0	9	3	x	x
C=CCn1c(O)c(N=Nc2ccccc2[N+](=O)[O-])c2ccccc21	1	1	1.1*	5	6.7*	0	8.4*
C#CCCC(=O)Nc1sc2c(c1-c1nc3ccccc3s1)CCN(C(C)C)C2	x	x	0	8	9.7*	0	2
Cn1c(O)c(N=Nc2ccccc2[N+](=O)[O-])c2ccccc21	1	2	2.6*	11*	11*	0	9.0*
CC(CCN1CCC(C(O)(c2ccccc2)c2ccccc2)CC1)Oc1ccc(OC(F)(F)F)cc1 (stereo unspecified)	0	x	0	5	7.5*	0	3
O=C(O)c1cccc(COc2cccc3ccccc23)c1	3	-4	1.3*	13*	9.1*	2	9.4*
O=C(CC(SCCO)c1ccc([N+](=O)[O-])cc1)c1ccco1 (stereo unspecified)	-1	0	-2	0	7.1*	0	1
OCCC1CN(Cc2ccccc2O)CCN1CCCc1ccccc1 (stereo unspecified)	0	-1	-1	0	7.8*	0	1
CC(=O)Nc1sc2c(c1-c1nc3ccccc3s1)CCN(C)C2	x	x	0	5	14*	1	9.4*
COc1cc(Cl)ccc1OCc1cc(C(=O)NC(C)Cc2cnccn2)no1 (stereo unspecified)	3	2	1.5*	13*	8.5*	1	6.0*
OC[C@@H]1CN(Cc2ccco2)C[C@H](n2cnc3c(Nc4ccccc4)ncnc32)O1	0	x	-1	3	3	x	x
Cc1sc(NC(=S)NC(=O)c2ccccc2)c(C#N)c1C	0	1	-1	3	0	x	x
Cc1ccc2oc(C(=O)NC3CCS(=O)(=O)C3)c(C)c2c1 (stereo unspecified)	2	1	0	1	0	x	x
COc1ccc(OC)c(C(=O)Nc2c(O)ccc3ccccc23)c1	0	-1	0	1	7.0*	0	6.1*
O=C(/C=C/c1cnc2ccccc2n1)NC12CC3CC(CC(C3)C1)C2	3	1	0	7	11*	2	10*
O=C(O)c1ccc(-c2noc(-c3ccccc3Cl)n2)cc1	3	-2	1	9	8.2*	1	9.9*
O=C(N/N=C/c1c[nH]c2ccccc12)c1sc2ccccc2c1Cl	0	1	0	7	9.1*	0	4
COc1ccc(Nc2oc(-c3ccc(OC)cc3)nc2C#N)cc1	1	0	-1	7	1	x	x
CCOC(=O)c1cc(C)sc1/N=C/C1C(=O)CC(C)(C)CC1=O	0	0	-1	3	-2	x	x
O=C(NC1CCCCC1)c1cc2cc(Br)ccc2o1	0	3	0	9	4	x	x
Cc1ccc(Nc2nc3ccccc3o2)cc1F	4.0*	2	1	12*	7.3*	1	5
O=C(Nc1ccc(Br)cc1)O[C@@H]1CC[C@@]23CCCN2C(=O)CCC[C@H]3C1	x	x	-2	2	-3	x	x
CCC1(C)N=C(c2ccc3c(c2)OCO3)CC(c2ccccc2O)N1 (stereo unspecified)	0	1	0	8	7.9*	1	5
SMILES	DAX1 inh-1	DAX1 inh-2	ssDAF12 agonist	hgDAF12 agonist	hcDAF-12 act	LXRb hcDAF ctr	hcDAF12 ag
COC(=O)c1ccc(COc2ccc(C(C)(C)C)cc2)o1	1	1	-1	5	1	x	x
CN(C)C(=S)Oc1ccccc1C1(C)OCCO1	0	-1	-1	2	-1	x	x
O=C(c1ccc2c(c1)CCC2)N1CCN(Cc2ccccc2)CC1	0	1	-1	-1	-1	x	x
CCOC(=O)Cc1nnc(Nc2cccc(O)c2)c2ccccc12	0	1	-2	-1	-2	x	x
COc1cc(S(=O)(=O)n2cnc(C)c2)ccc1Cl	1	0	1	-1	0	x	x
COc1cc2ccccc2nn1	0	1	-1	1	2	x	x
Cc1ccc(NC(=O)Nc2ccc(Cl)c(Cl)c2)nc1	0	-1	-1	1	0	x	x
Cc1cccc(NC(=O)OC2CC3CC2[C@H]2CCCCN2C3)c1 (stereo partly specified)	2	x	-1	1	1	x	x
O=C(NC1CCCCCC1)c1ccc(N2CCCC2=O)cc1	2	2	0	11*	6.7*	0	2
Cc1cc(NS(=O)(=O)c2ccc(NC(=O)Cc3ccc(Cl)c(Cl)c3)cc2)on1	0	x	-1	-1	0	x	x
O=C(CSc1nc(O)cc(=O)n1-c1ccc(Cl)c(Cl)c1)Nc1ccc(Cl)cc1Cl	-1	0	0	1	-2	x	x
CCN1CCN(/C=N/c2nc(C)cs2)CC1	2	0	0	8	6.8*	0	2
CN(C)c1ccc(S(=O)(=O)NCC(=O)N2CCN(S(=O)(=O)c3cccc(F)c3)CC2)cc1[N+](=O)[O-]	1	0	-1	-2	0	x	x
CC(C)(C)CC(=O)Nc1nn[nH]n1	0	1	-1	0	2	x	x
Cc1c(C#N)c(=O)c(-[n+]2ccccc2)c([S-])n1-c1ccc(Cl)cc1	1	3	-2	2	7.3*	0	0
CC(C)CN1CCN(C(=O)CCc2nnc(Cc3c[nH]c4ccccc34)o2)[C@@H](C)C1=O	1	1	1	2	7.0*	0	3
Cc1ccc(Nc2nc(=O)c3cccnc3s2)cc1	2	1	1.3*	9	11*	1	9.3*
Cn1c(=O)c(C(=O)c2ccc(S(C)(=O)=O)c(Cl)c2Cl)c(O)c2ccccc21	0	1	-1	0	1	x	x
Fc1ccc(-c2nc3ccc(Br)cn3c2Cc2ccccc2)cc1	2	2	-1	3	-1	x	x
CC(C)Oc1ccc(C(=O)Nc2nc3ccccc3[nH]2)cc1	1	-2	0	2	8.7*	0	-1
Cc1ccccc1C(=O)N[C@H](C(=O)N1CCC[C@H]1C(=O)NCCc1ccccc1Cl)C(C)C	0	x	-1	-1	0	x	x
COC(=O)c1sc2nc3c(cc2c1N)C(=O)CC(C)(C)C3	1	0	0	2	1	x	x

High-throughput results as filed in PubChem.
